Hits are enriched below; roughly 2.4% of the tested compounds scored in any of these assays.
Pol eta inh-1: blocks human DNA polymerase eta activity. Q9Y253. recombinant Pol eta, fluorescent DNA replication assay. Potency, µM (titrated, usually from 114 µM), for the others: at the highest dose activity change, negative = inhibition, hits mostly inhibitors. actives 1.2% (n = 390,000); further: potency means the concentration at half of the fitted maximal effect; on the % scale 0 is the no-effect control and ±100 the full control effect
Target sequence (Q9Y253 whole entry, looked up): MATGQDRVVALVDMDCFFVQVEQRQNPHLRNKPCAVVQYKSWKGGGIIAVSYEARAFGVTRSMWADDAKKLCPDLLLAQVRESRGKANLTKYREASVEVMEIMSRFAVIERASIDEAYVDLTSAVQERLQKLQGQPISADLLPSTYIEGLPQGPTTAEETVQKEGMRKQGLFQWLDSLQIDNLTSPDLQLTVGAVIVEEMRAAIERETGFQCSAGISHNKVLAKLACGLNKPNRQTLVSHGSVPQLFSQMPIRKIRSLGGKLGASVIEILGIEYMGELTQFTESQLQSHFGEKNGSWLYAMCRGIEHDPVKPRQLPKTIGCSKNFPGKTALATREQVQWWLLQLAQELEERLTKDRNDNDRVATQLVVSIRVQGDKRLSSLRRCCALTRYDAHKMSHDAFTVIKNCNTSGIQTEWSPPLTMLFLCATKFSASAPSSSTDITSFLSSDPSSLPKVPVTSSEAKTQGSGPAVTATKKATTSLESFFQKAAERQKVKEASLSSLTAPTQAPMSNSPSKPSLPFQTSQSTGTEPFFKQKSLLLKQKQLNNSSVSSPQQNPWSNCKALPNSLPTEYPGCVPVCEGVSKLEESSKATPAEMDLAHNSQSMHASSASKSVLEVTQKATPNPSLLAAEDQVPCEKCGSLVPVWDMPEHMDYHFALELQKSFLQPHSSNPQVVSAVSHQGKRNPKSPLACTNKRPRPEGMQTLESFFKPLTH
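Pol eta (10 nM) was preincubated with compounds for 15 min at room temperature, after which fluorescent replication substrate (50 nM final) was added to start the reaction. Fluorescence was read kinetically at 0 and 10 min.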
Pol kappa inh-1: inhibitors of human DNA polymerase kappa. actives 0.53% (n = 400,000). Potency, µM (doses to about 107 µM), for the others: top-dose activity, negative = inhibition, most hits filed as inhibitors. purified Pol kappa, fluorescent DNA synthesis assay, 10 min. AID 588579; further: potency means the concentration at half of the fitted maximal effect; on the % scale 0 is the no-effect control and ±100 the full control effect
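Fluorescent qHTS in 1536-well format: enzyme (10 nM) and compound sat 15 min at room temperature before 50 nM substrate (final) was added. Signal taken at 0 and 10 min; no-enzyme buffer wells were negative controls.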
TDP1 block: inhibitors of human tyrosyl-DNA phosphodiesterase TDP1; Q9NUW8; recombinant TDP1, AlphaScreen DNA substrate cleavage; Potency, µM (doses to about 130 µM), for the others: top-dose activity change, negative = inhibition, hits mostly inhibitors; actives 0.28% (n = 350,000); further: potency means the concentration at half of the fitted maximal effect; on the % scale 0 is the no-effect control and ±100 the full control effect; nearly all actives have a fitted effect of over 40% in size
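E. coli-derived human Tdp1, 1 nM final. Cpd preinc 15 min RT; substrate 15 nM final, 5 min RT; AS bead mix 10 ug/ml final, 10 min RT. Signal loss = tyrosine-FITC cleavage. No-enzyme wells = max signal.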
Pol beta inh: blocks human DNA polymerase beta activity. Pol beta primer extension/strand displacement, fluorescence kinetic. Potency, µM (highest dose often 114 µM), for inactives: top-dose activity change, negative = inhibition, actives largely listed as inhibitors. actives 1.3% (n = 340,000). AID 485314; further: potency means the concentration at half of the fitted maximal effect; on the % scale 0 is the no-effect control and ±100 the full control effect
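Preincubation: enzyme (10 nM) with compound, 15 min, RT. Reaction: substrate added to 50 nM final. Reads: 0 and 10 min. Analysis: normalized, Hill fit.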
FEN1 inhibitor: blocks human flap endonuclease 1; P39748; Recombinant FEN1 flap cleavage, fluorescence, 15 min; Potency, µM (doses to about 114 µM), inactives show at the top dose activity change, negative = inhibition, most hits filed as inhibitors; actives 0.35% (n = 390,000); further: potency means the concentration at half of the fitted maximal effect; on the % scale 0 is the no-effect control and ±100 the full control effect; nearly all actives have a fitted effect of over 65% in size
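Nuclease activity of 10 nM FEN1 was measured after 15 min of room-temperature exposure to titrated compounds, by adding 50 nM flap substrate and reading plates at 0 and 15 min.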
Pol iota inh: inhibitors of human DNA polymerase iota; Pol iota fluorescent replication assay, 10 min; actives 1% (n = 390,000); Q9UNA4; Potency, µM (doses to about 115 µM), without a hit: at the top dose activity, negative = inhibition, actives largely listed as inhibitors; further: potency means the concentration at half of the fitted maximal effect
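Fluorescent replication assay read twice, at 0 min and 10 min after adding 50 nM (final) substrate. Enzyme (10 nM) and compounds were first incubated 15 min at room temperature; enzyme-free buffer wells were negative controls.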
GALK confirm: confirmation of human galactokinase (GALK) inhibitors | actives 70% (n = 150) | purified GALK, Kinase-Glo ATP depletion luminescence | Potency, µM (highest dose often 115 µM), for the others: top-dose activity, negative = inhibition, actives largely listed as inhibitors | shares compounds with Pol eta inh-1 | AID 2015
GALK redox cs: generates H2O2 by redox cycling, flagging GALK artifacts. shares compounds with Pol eta inh-1. Phenol red-HRP H2O2 redox cycling, absorbance 600 nm. Potency, µM (titrated, usually from 115 µM), without a hit: at the top dose activity change, negative = H2O2 signal, actives largely listed as inhibitors. actives 40% (n = 150)
HEK293 tox: counter-screen for GALK inhibitors: HEK293 cell cytotoxicity. Potency, µM (titrated, usually from 46.1 µM), for the others: at the highest dose activity change, negative = cytotoxicity, most hits filed as inhibitors. HEK-293 viability, ATP luminescence (CellTiter-Glo), 24/48 h. shares compounds with Pol eta inh-1. actives 10% (n = 170); further: potency means the concentration at half of the fitted maximal effect; on the % scale 0 is the no-effect control and ±100 the full control effect
Pol kappa inh-2: confirmation of human DNA polymerase kappa inhibitors; shares compounds with Pol eta inh-1; purified Pol-kappa, fluorescent strand-displacement substrate; Potency, µM, usual class: inhibitors; actives 76% (n = 920); further: potency means the concentration at half of the fitted maximal effect
Pol eta inh-2: confirmation of human DNA polymerase eta inhibitors; shares compounds with Pol eta inh-1; Pol eta primer extension, TAMRA/BHQ fluorescence, 10 min; actives 64% (n = 2,600); Potency, µM, most hits filed as inhibitors; further: potency means the concentration at half of the fitted maximal effect
Starred values were filed as active, the others as inactive; u = inconclusive; x = no result shown; [ ] = remark or other dose. The call rests on the fitted dose curve; in most records, active means well fitted curve in the direction sought with a large enough effect; inconclusive means small, poorly fitted or top-dose-only effect, or another doubt; inactive means no such curve, though single readings can be large; an effect the other way counts as inactive or inconclusive.

SMILES	Pol eta inh-1	Pol kappa inh-1	TDP1 block	Pol beta inh	FEN1 inhibitor	Pol iota inh	Pol eta inh-2	others
COc1cc(/C=C/C(=O)O)cc(S(=O)(=O)NNC(=O)c2cc(C)oc2C)c1OC	18µM*	u	16µM*	x	8%	22µM*	u
O=S1(=O)CCO[C@H]2CCCC[C@@H]2N1Cc1ccccc1Br	x	-9%	x	x	-21%	9%	x
COc1cccc(OCc2nc3ccccc3n2C)c1	x	5%	5%	20%	2%	-5%	x
CCCc1cc(=O)[nH]c(SCC(=O)Nc2sccc2C#N)n1	u	u	-16%	x	u	18µM*	u
CC(C)c1ccc(NS(=O)(=O)c2ccc3[nH]cc(C(=O)NCC4CCCO4)c(=O)c3c2)cc1 (stereo not given)	89µM*	-22%	x	32µM*	1%	79µM*	u	Pol kappa inh-2=38*
CCCCC1=CC2=CC(=O)C(C)(OC(=O)C3CCCC3)C(=O)C2=CO1 (stereo not given)	40µM*	79µM*	4%	-29%	u	50µM*	u
CCOCCc1nnc(NC(=O)C(=O)c2cc(C)n(-c3cccc(Cl)c3)c2C)s1	-4%	-6%	6%	28%	-23%	169%	x
Cc1cccc(Nc2nnc(SCC(=O)c3c(N)n(C4CC4)c(=O)[nH]c3=O)s2)c1	1%	-19%	-8%	x	21%	5%	x
N#C/C(=C(/O)c1cc2ccccc2o1)c1nc2ccccc2s1	-27%	3%	1%	35%	-3%	16%	x	GALK confirm=u;GALK redox cs=-2%;HEK293 tox=-7%
Cc1ccc(-c2c(C#N)c(N)n3c(nc4ccccc43)c2C#N)cc1	u	-10%	u	-10%	-13%	u	x
CSC1=NSC2=NC(=O)/C(=C/c3coc4ccccc4c3=O)C(=N)N12	14µM*	u	5%	40µM*	79µM*	-13%	x	Pol kappa inh-2=67*
Cc1cc(C)nc(NC(=O)c2cnc3sccn3c2=O)n1	-15%	-5%	2%	-24%	21%	12%	x
CC(C)c1ccc(NS(=O)(=O)c2ccc3[nH]cc(C(=O)NC4CCCCC4)c(=O)c3c2)cc1	35µM*	u	x	25µM*	-12%	u	76*	Pol kappa inh-2=19*
Nc1ccc(C(=O)O)c(O)c1	-13%	-13%	6%	-13%	17%	-13%	x
O=C1C=CC(=O)N1CCCCCCCCCCN1C(=O)C=CC1=O	35µM*	-27%	x	x	11%	u	x	Pol kappa inh-2=u
N#C/C(=C\c1cccnc1)C(=O)Nc1ccccc1[N+](=O)[O-]	32µM*	-32%	6%	-13%	u	-28%	76*	Pol kappa inh-2=u
COc1ccc(Br)cc1[C@@H]1Nc2ccc(C(=O)O)cc2[C@@H]2C=CC[C@@H]21	79µM*	35µM*	x	-22%	u	25µM*	30*
Cc1oc(-c2ccccc2Cl)nc1CSCC(=O)NC1CCCC1	0%	-2%	0%	6%	3%	1%	x
Cc1c(Cl)cnc(NC(=O)COC(=O)c2ccncc2)c1Cl	25µM*	-24%	0%	x	-2%	50µM*	x	Pol kappa inh-2=u
CC(=O)Nc1sc2c(c1-c1nc3ccccc3s1)CNC2	x	x	x	x	x	x	u
CCOP(=O)(OCC)/C(C#N)=C/c1c[nH]c2ccccc12	-2%	-7%	3%	0%	-6%	19%	x
Cc1ccc(S(=O)(=O)N2CCCCC2)cc1C(=O)Nc1cccnc1	18µM*	-42%	20µM*	32µM*	-2%	50µM*	76*
CCOC(=O)C(c1ccc(OC)c(OC)c1)C1c2ccccc2C=C(C)N1C(=O)OC (stereo not given)	x	x	10%[12.3 µM]	x	x	x	x
O=C1NC(=Nc2ccccc2Cl)S/C1=C\c1cccc([N+](=O)[O-])c1O	u	-31%	11%	u	u	u	u	Pol kappa inh-2=17*
COc1ccccc1C1N=C(Nc2nc3ccccc3o2)NC2=C1C(=O)CC(C)(C)C2 (stereo not given)	x	-18%	1%	x	-13%	29%	x	HEK293 tox=-28%
SMILES	Pol eta inh-1	Pol kappa inh-1	TDP1 block	Pol beta inh	FEN1 inhibitor	Pol iota inh	Pol eta inh-2	others
Cc1ccccc1N1C(S)=C(C#N)C(=O)NC1c1ccco1 (stereo not given)	28µM*	-44%	-3%	28µM*	-18%	22µM*	u
O=c1cc(N2CCN(c3ccc(F)cc3)CC2)[nH]c(=O)n1-c1cccc(Br)c1	-16%	-1%[60.1 µM]	-4%	8%	12%	10%	x
CC(=O)n1cc(N(C(=O)CCl)c2ccc(Cl)cc2)c2ccccc21	28µM*	-15%	x	15%	0%	u	u
Cc1ccc(NS(=O)(=O)c2ccc3c(c2)CCCC(=O)N3)cc1C	x	x	0%	x	x	x	x
Cc1nnc(NC(=O)c2cc(-c3ccncc3)nc3c(C)cccc23)s1	45µM*	-11%	3%	7%	-22%	79µM*	67*
CC1C=CC(C)C(C(=O)O)C1C(=O)O (stereo not given)	2.5µM*	40µM*	x	5.6µM*	-6%	u	5.4*
Cc1ccc(S(=O)(=O)N2CCCC2)s1	-8%	2%	1%	18%	0%	-9%	x
COc1cccc(C2N=C(Nc3nc4ccccc4o3)NC3=C2C(=O)CC(C)(C)C3)c1 (stereo not given)	x	x	x	x	x	x	x	HEK293 tox=6%
O=C(O)c1ccc(CSc2nc(-c3ccccc3)cc(C(F)(F)F)n2)cc1	-9%	-1%	4%	-3%	1%	17%	x
COc1ccc(CCNC(=O)CCc2c(C)nc3c(c(C)nn3-c3ccccc3)c2C)c(OC)c1	5%	-2%	10%	27%	-3%	-8%	x

Assay outcomes deposited in PubChem by National Center for Advancing Translational Sciences (NCATS).
